# Shown are actives, neighbours in structure and some others; about 4.3% of the full set was active somewhere.
# KKLEB tox: CF airway cell cytotoxicity counter-screen. KKLEB CF airway cells viability, ATPlite luminescence, overnight; stronger effect = lower value; cells stimulated with P. aeruginosa culture filtrate. activity change (cytotoxicity), % at 5 µM. 0.36% of 360,000 active;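 active = corrected activity change at or below -50% at 5 µM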
# CF NFkB block: blocks PAF-induced NF-kB reporter in cystic fibrosis cells | KKLEB NF-kB-GFP reporter, GFP fluorescence overnight | inhibition, % at 5 µM | 0.86% of 360,000 active;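 active = at least 50% inhibition at 5 µM, scaled per plate between neutral and stimulator controls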;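 note: PAF is a Pseudomonas aeruginosa culture filtrate used as stimulus; plate controls were PAF-stimulated DMSO wells for no effect and unstimulated DMSO wells for full effect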
# Peg3 promoter: Peg3 promoter activity inhibition; HeLa PEG-Prom luciferase reporter, luminescence, overnight; inhibition, % at 20 µM; 1.7% of 360,000 active; AID 588405;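 active = inhibition of at least 50% at 20 µM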
# HIF-2a block: blocks HIF-2a reporter activity. inhibition, % at 18.8 µM. 786-0 RCC cells HIF-2a reporter, luciferase luminescence, overnight. 0.72% of 360,000 active. AID 624352;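 active = inhibition of the luminescence signal of 40% or more relative to plate controls, in a single-dose primary screen at 18.75 µM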
# MITF TRPM1 inh: inhibitors of MITF-driven TRPM1 promoter in melanoma cells. SK-MEL-5 TRPM1 promoter luciferase, 24 h. AID 488899. 0.83% of 330,000 active. inhibition, % at 12.5 µM;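 active = mean inhibition across replicates of 60% or more, whatever share of single replicates reaches that level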
# CHOP inh: inhibitors of CHOP induction in ER stress response. inhibition, % at 10 µM. 3.8% of 220,000 active. CHO-K1 CHOP-promoter luciferase, tunicamycin-induced, 15-18 h. AID 2732;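 active = compounds that reduced the stress-induced luciferase reporter signal by more than about 70% of percent inhibition, limit read from the data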;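 note: 0% = tunicamycin plus vehicle and 100% = wells without tunicamycin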
# Mdm2 MdmX conf: Mdm2/MdmX (human) interaction inhibition, confirmed. SaOS-2 split-luciferase Mdm2/MdmX complementation, luminescence. shares compounds with HIF-2a block. 99% of 740 active. inhibition, % at 8 µM;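 active = mean inhibition of the luminescence signal across two replicates at or above 26 percent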
# Target sequence (O15151 whole entry, looked up): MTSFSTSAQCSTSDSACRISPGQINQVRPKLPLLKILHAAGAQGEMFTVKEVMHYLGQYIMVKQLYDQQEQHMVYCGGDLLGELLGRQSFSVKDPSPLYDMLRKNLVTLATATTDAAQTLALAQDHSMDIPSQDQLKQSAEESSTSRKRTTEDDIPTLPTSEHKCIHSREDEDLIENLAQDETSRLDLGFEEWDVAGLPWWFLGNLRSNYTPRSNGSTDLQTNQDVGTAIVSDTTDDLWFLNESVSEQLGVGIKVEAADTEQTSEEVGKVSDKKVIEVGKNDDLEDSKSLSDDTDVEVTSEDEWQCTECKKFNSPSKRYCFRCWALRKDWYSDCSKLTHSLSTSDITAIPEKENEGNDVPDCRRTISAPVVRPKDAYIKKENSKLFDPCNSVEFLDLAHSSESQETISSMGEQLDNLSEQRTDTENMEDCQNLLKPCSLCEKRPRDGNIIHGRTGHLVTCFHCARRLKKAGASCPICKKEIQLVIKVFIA
# Target sequence (Q00987 whole entry, looked up): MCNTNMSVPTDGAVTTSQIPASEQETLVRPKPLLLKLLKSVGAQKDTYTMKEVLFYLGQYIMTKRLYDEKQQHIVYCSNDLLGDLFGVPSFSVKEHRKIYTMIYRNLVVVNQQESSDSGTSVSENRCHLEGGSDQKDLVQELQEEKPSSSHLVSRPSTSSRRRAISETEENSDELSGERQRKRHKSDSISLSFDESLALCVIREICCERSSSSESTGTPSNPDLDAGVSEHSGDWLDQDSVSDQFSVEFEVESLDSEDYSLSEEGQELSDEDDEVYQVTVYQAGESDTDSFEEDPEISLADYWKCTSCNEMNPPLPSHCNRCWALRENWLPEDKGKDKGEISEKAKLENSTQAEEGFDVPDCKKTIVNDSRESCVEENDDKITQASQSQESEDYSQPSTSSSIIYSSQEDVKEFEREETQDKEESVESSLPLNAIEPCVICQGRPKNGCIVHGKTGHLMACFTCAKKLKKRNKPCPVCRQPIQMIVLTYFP
# HIF-2a conf: confirmation of HIF-2a inhibitors | shares compounds with HIF-2a block | 56% of 1,800 active | inhibition, % at 18.8 µM | 786-0 RCC cells, HIF-2a luciferase reporter luminescence, overnight;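 active = mean inhibition across four replicates of at least 40 percent at the single tested concentration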
# HIF-1a cs: inhibits HIF-1a reporter, a counter-screen for HIF-2a inhibitors; shares compounds with HIF-2a block; 72% of 1,800 active; inhibition, % at 18.8 µM; MiaPaCa-2 HIF-1a luciferase reporter, desferoxamine, overnight;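 active = mean inhibition of the reporter signal across four replicates at the single tested dose of 50% or more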
# * hit, by the source's call; nt = not tested or not shown.
SMILES,KKLEB tox,CF NFkB block,Peg3 promoter,HIF-2a block,MITF TRPM1 inh,CHOP inh,HIF-2a conf,HIF-1a cs,others
C=C1C(=O)C23CCC4C(C)(C(=O)OC)CCCC4(C)C2CCC1(O)C3 (stereo not given),-102*,101*,101*,91*,117*,nt,99*,103*,
NC(=O)C1(C(=O)O)OC1(c1ccc(Cl)cc1)c1ccccc1Cl (stereo not given),7,-1,-11,3,-1,nt,nt,nt,
COc1ccc(-c2sc3ccccc3c2-c2ccc(O)cc2)cc1,12,1,42,6,12,nt,nt,nt,
CCOC(=O)CC(S(=O)(=O)c1ccccc1)S(=O)(=O)c1ccccc1,-90*,87*,100*,76*,nt,nt,11,1,
O=C(COC(=O)c1ccc(Cl)nc1)NCCc1ccc(F)cc1,-9,4,3,-6,-4,nt,nt,nt,
Cc1nn(-c2ccccc2)c(C)c1NS(=O)(=O)c1ccccc1,6,3,16,41*,25,12,34,14,
CCC(=O)Nc1cccc(C(=O)/C=C/c2ccccc2)c1,-10,3,102*,44*,10,-81,-46,101*,
COc1ccc(C(=O)/C=C/c2ccc(N3CCCCC3)c([N+](=O)[O-])c2)cc1,0,6,6,-9,16,-13,nt,nt,
CC(=O)N/N=C\c1cccc(OC/C=C/c2ccccc2)c1,-5,3,-71,48*,-13,nt,56*,-30,
CCCS(=O)(=O)NC(=O)C1(C)CCCN(C(=O)COCc2ccccc2)C1 (stereo not given),1,-11,-3,10,nt,nt,nt,nt,
Cc1[nH]c(=O)c(C(=O)/C=C/c2ccccc2F)c2c1CCCC2,-38,91*,110*,90*,84*,-21,92*,100*,Mdm2 MdmX conf=103*
O=C(C(=Cc1ccccc1)CN1CCCCC1)c1ccccc1,-84*,80*,103*,80*,97*,nt,98*,105*,
COc1ccc(OCC(O)CNC(=O)c2ccc(Br)cc2)cc1 (stereo not given),1,5,6,12,-8,13,nt,nt,
CC(=O)Nc1ccc(CN(C)c2c(C)nc3ccc(C(=O)N4CCN(C(C)=O)CC4)cn23)cc1,-1,4,-7,-3,nt,nt,nt,nt,
Cc1ccc(C2(C)NC(=O)N(CC(=O)Nc3c(C)n(C)n(-c4ccccc4)c3=O)C2=O)cc1 (stereo not given),4,18,-1,16,7,-2,nt,nt,
Cc1ccc(C)c(NS(=O)(=O)c2ccc3oc(=O)ccc3c2)c1,-13,-6,4,8,10,nt,nt,nt,
Cn1nnnc1Sc1ncnc2scc(-c3cccc(Br)c3)c12,-52*,80*,94*,82*,84*,nt,97*,102*,Mdm2 MdmX conf=103*
CCOc1cc(/C=N/NC(=O)c2cccnc2)cc(Br)c1OCC(N)=O,3,-12,22,11,8,14,nt,nt,
COc1cc2cc(C)c(SCC(=O)N3CCN(C(=O)c4ccco4)CC3)nc2cc1OC,-6,14,6,12,4,16,nt,nt,
Cc1cc(C(C)(C)C)oc1C(=O)OCC(=O)NC1CCCCC1,-2,-13,16,10,-2,13,nt,nt,
Cc1ccc(-c2cc(C(=O)NCCCN3CCOCC3)no2)cc1,-20,12,0,84*,23,47,82*,71*,
Cc1ccc(NC(=O)c2nc[nH]c2C(=O)NCCCCCNC(=O)OC(C)(C)C)cc1,-7,24,29,1,18,nt,nt,nt,
COc1ccc(-n2nnnc2S(=O)(=O)CC(=O)N2CCCCC2)cc1,-54*,83*,103*,90*,74*,nt,18,-5,
Cc1ccc(-c2cc(-c3ccccc3)nc(Cl)n2)cc1,-3,-7,-45,-96,-3,14,nt,nt,
Cc1ccc(C(=O)OCn2ncc(Cl)c(Cl)c2=O)cc1,-94*,92*,102*,92*,105*,107*,98*,107*,
SMILES,KKLEB tox,CF NFkB block,Peg3 promoter,HIF-2a block,MITF TRPM1 inh,CHOP inh,HIF-2a conf,HIF-1a cs,others
COc1ccccc1Oc1cc(C#N)c(C#N)cc1-n1nnc2ccccc21,-4,7,23,46*,21,19,20,54*,
COc1ccccc1CNCCCCCCNCCCCCCCCNCCCCCCNCc1ccccc1OC,nt,nt,nt,nt,nt,-13,nt,nt,
O=C(NC1CCCCC1)C(c1cccnc1)N(C(=O)CCl)c1ccccc1Cl (stereo not given),-8,10,30,30,20,5,nt,nt,Mdm2 MdmX conf=103*
O=C(CCl)N=c1sccn1Cc1ccccc1Cl,-68*,78*,24,8,24,-45,nt,nt,Mdm2 MdmX conf=103*
COc1ccc(-n2nc(C(=O)NCC(=O)NCc3ccc(F)cc3)c3ccccc3c2=O)cc1,-7,-20,12,13,-2,nt,nt,nt,
Cc1ccc(/C=N/Nc2nc(N3CCCCC3)nc(N3CCCCC3)n2)o1,-11,-18,29,0,5,18,nt,nt,
COc1ccc(NC(=O)C(=O)NCC2CCCN2S(=O)(=O)c2ccc(C)cc2)cc1 (stereo not given),-19,52*,-5,42*,72*,nt,33,49,
CN(C)c1ccc(C(=O)N/N=C/c2cc(Br)cc(Br)c2O)cc1,4,16,59*,3,nt,91*,nt,nt,Mdm2 MdmX conf=89*
O=C(Nc1ccc(-c2nc3cccnc3s2)cc1)C1CCCO1 (stereo not given),-18,27,50,58*,nt,52,69*,45,
COc1cccc(CN2CCC2(C)C(=O)Nc2ccc3c(c2)OCO3)c1F (stereo not given),-14,19,-10,-23,nt,nt,nt,nt,
CCN(CC)CCNCC(O)(c1ccc(Cl)cc1)c1ccc(Cl)cc1,-6,-2,-1,-1,4,-22,nt,nt,
CC(C)Cc1nnc(NC(=O)c2ccc(-n3cncn3)c([N+](=O)[O-])c2)s1,5,-13,-7,13,nt,nt,nt,nt,
CC(=O)Nc1cc(-c2cccc(C(=O)NCCN(C)C)c2)cn2c(-c3cccc(C(F)(F)F)c3)cnc12,-30,-79,99*,95*,nt,nt,1,105*,
CC(=O)Nc1ccc(NC(=O)c2ccc(-c3ccnn3C)c3ccoc23)cc1,-3,5,-80,61*,nt,nt,86*,34,
O=S(=O)(/C(=C\c1ccc(C(F)(F)F)cc1)c1nc2ccccc2[nH]1)c1ccccc1,-68*,86*,105*,84*,97*,nt,98*,107*,
O=C(NC(NC(=S)Nc1ccccc1)C(Cl)(Cl)Cl)c1cccc(Cl)c1 (stereo not given),-9,19,15,47*,7,86*,39,102*,

# Screening data deposited in PubChem BioAssay by several laboratories.
